This is a sample that favours compounds with a hit; in the whole collection about 3.7% have one here.
Rv3671c protease – inhibitors of M. tuberculosis serine protease Rv3671c. P9WHR9. inhibition, % at 5.96 µM. actives 0.048% (n = 320,000); in the data active = inhibition above about 38%;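 note: extracellular domain of Rv3671c used as enzyme; 0% = enzyme with DMSO and 100% = no enzyme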
Mtb FBA inh – inhibits M. tuberculosis FBA enzyme; AID 588726; inhibition, % at 1 µM; P9WQA3; actives 2.3% (n = 360,000); purified M. tuberculosis FBA, fluorescence read-out;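 note: 0% = vehicle and 100% = reference inhibitor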
Target sequence (P9WQA3 whole entry, looked up): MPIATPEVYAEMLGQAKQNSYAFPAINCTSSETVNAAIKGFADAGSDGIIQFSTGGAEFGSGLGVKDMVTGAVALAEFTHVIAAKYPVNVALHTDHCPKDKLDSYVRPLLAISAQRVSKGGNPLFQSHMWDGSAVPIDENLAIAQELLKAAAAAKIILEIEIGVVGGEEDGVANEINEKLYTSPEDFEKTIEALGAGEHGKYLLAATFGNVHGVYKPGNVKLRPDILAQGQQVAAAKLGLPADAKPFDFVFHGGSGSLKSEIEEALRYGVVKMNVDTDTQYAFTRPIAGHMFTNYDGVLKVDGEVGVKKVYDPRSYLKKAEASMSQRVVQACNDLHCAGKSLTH
GDH-TPI counter-1 – inhibits GDH-TPI coupling enzymes, artifact for Mtb FBA screen; GDH-TPI coupled enzyme counterscreen, NADH absorbance; inhibition, % at 4.8 µM; actives 1.2% (n = 360,000); AID 588335; in the data active = inhibition above about 30%;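 note: 0% = DMSO wells and 100% = wells lacking the enzyme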
Mtb betalactam – beta-lactam sensitization of Mtb H37Rv | M. tuberculosis H37Rv growth with meropenem, percent inhibition | inhibition, % at 25 µM | actives 0.27% (n = 330,000) | AID 434955; call rule not given here;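 note: growth measured after seven days incubation then overnight dye step; 0% = bacteria only wells and 100% = bacteria with antibiotic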
FadD28 FP inh – blocks FadD28 binding to the bisubstrate probe; AID 588549; fluorescence polarization; inhibition, % at 12.5 µM; actives 0.22% (n = 360,000); in the data active = inhibition above about 8.5%, passing the limit was not always enough
UGM FP inh – blocks M. tuberculosis UGM enzyme; purified UGM, fluorescence polarization probe displacement; P9WIQ1; AID 504406; inhibition, % at 10 µM; actives 0.06% (n = 320,000); in the data active = inhibition above about 10%, passing the limit was not always enough
Mtb FBA inh conf – confirmation of M. tuberculosis fructose-bisphosphate aldolase inhibitors | purified M. tuberculosis FBA, fluorescence read-out | shares compounds with Mtb FBA inh | inhibition, % at 1 µM | actives 78% (n = 5,600);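 note: 0% = vehicle wells and 100% = reference inhibitor wells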
GDH-TPI counter-2 – counter-screen for M. tuberculosis FBA inhibitors: GDH-TPI coupled enzyme inhibition; shares compounds with Mtb FBA inh; GDH-TPI coupled enzyme counterscreen, fluorescence; inhibition, % at 1 µM; actives 81% (n = 5,600); AID 652141; in the data active = inhibition above about 10%
An asterisk follows results filed as active; ? = inconclusive; nt = no result shown; + = active, no number. Cut-off read from the data, not from the text of the source, unless noted: active = inhibition above about 27%; inactive = the rest.

SMILES | Rv3671c protease | Mtb FBA inh | GDH-TPI counter-1 | Mtb betalactam | FadD28 FP inh | UGM FP inh | Mtb FBA inh conf | GDH-TPI counter-2
COc1ccc([C@H]2C[C@H](O)[C@@H](n3cc(-c4ccc(F)cc4)nn3)CN2C(=O)c2cccs2)cc1 | nt | -2 | -5 | nt | -3 | nt | nt | nt
O=C(CSc1cccc2cccnc12)N1CCCC1 | -18 | 33* | 5 | 32 | -1 | 1 | 140* | 108*
Cn1c(/C(C#N)=C/c2ccncc2)nc2ccccc21 | 6 | 4 | 8 | 63 | -2 | 1 | nt | nt
Cc1c(OC(C)C(=O)N2C[C@H]3C[C@@H](C2)c2cccc(=O)n2C3)ccc2c3c(c(=O)oc12)CCCC3 (stereo partly specified) | -1 | 20 | 15 | -6 | -2 | 1 | nt | nt
CCCCNc1c(-c2ccc(OC)c(Sc3ccc(OC)cc3)c2)nc2cnccn12 | -4 | 20 | 5 | 60 | 4 | -3 | nt | nt
N#Cc1c(N2CCCCC2)nc(N)c2c(N)nc3c(c12)CC(c1ccccc1)O3 (stereo unspecified) | 3 | 30* | 16 | 17 | -2 | 1 | 122* | 102*
Cc1cc(OC(C)C(=O)NCc2cccnc2)c2c(C)cc(=O)oc2c1 (stereo unspecified) | -5 | 108* | 9 | -5 | -1 | -2 | + | +
CC(=O)NC(Cc1ccccc1)C(=O)OCC(=O)c1ccc(Br)cc1 (stereo unspecified) | -5 | -3 | -7 | 0 | -1 | 0 | nt | nt
CCCCC1OC2(C)OC(=N)C1(C#N)C(C#N)(C#N)C2c1ccccc1 (stereo unspecified) | -3 | 78* | 11 | -2 | 0 | 0 | 116* | 83*
O=c1[nH]c2ccccc2nc1/C=C/c1ccccc1 | -1 | 10 | 13 | 0 | -2 | 2 | nt | nt
COc1cccc(C(=O)Oc2ccc3ccc(=O)oc3c2)c1 | 6 | 59* | 15 | 0 | -1 | 0 | 154* | 141*
COc1ccc(CNC(=O)c2c([S-])n(-c3ccc(C)cc3)c3cccc[n+]23)cc1 | -9 | 36* | 5 | 6 | -1 | -1 | 70* | 97*
CC1CC(C)CN(CCCNC(=O)CCC(=O)N2CC(C)Oc3ccccc32)C1 (stereo unspecified) | -4 | 3 | 6 | 5 | -2 | 1 | nt | nt
Cn1c(=O)c2cc(NC(=S)NCc3ccccc3F)ccc2n1Cc1cccc(C(F)(F)F)c1 | nt | 21 | 6 | nt | -2 | nt | nt | nt
COc1cccc2c(=O)c(C/C=C(/C)Cl)c(C)[nH]c12 | -1 | 39* | 4 | 16 | -5 | 0 | 50* | 42*
c1ccc(Oc2ccc(-c3ccnc4nc(N5CCOCC5)nn34)cc2)cc1 | -11 | 42* | 17 | 97 | -4 | 2 | + | +
COc1ccc(-c2ccnc3nc(-n4cccc4)nn23)cc1 | -9 | 6 | 11 | 7 | -3 | 0 | nt | nt
FC(F)(F)c1cccc(-c2nc3nc(Cl)c(Cl)nc3[nH]2)c1 | -11 | 31* | 36* | 14 | -5 | 2 | 35* | 42*
CCOC(=O)Nc1ccc2nc(-c3cscn3)[nH]c2c1 | nt | 28* | 19 | nt | 0 | nt | 51* | 38*
COc1ccc(-c2c(C)nc3c(-c4ccccn4)cnn3c2N)cc1 | nt | 27* | 24 | 49 | 1 | -1 | 68* | 67*
Cc1ccc2[nH]c(=O)c3cc(C(=O)NCCN4CCN(C)CC4)sc3c2c1 | -10 | 49* | 22 | ? | -3 | -1 | 196* | 159*
O=c1c(-c2ccc(Cl)cc2)coc2c(CN3CCOCC3)c(O)ccc12 | -4 | 30* | 25 | 2 | -2 | 4 | 30* | 19*
COc1ccc(-c2oc3ccccc3c2C(=O)OCc2ccccc2OC)cc1 | -21 | 73* | 31* | 10 | -1 | -1 | -7 | -8
CCC1(c2ccc(F)cc2)NC(=O)N(CC(=O)N2CCN(S(=O)(=O)c3ccc(C)cc3C)CC2)C1=O (stereo unspecified) | nt | -3 | 3 | nt | -5 | nt | nt | nt
O=[N+]([O-])c1cc(-c2ccc(/C=N\n3cnnc3)o2)cc([N+](=O)[O-])c1 | 3 | -1 | 29 | 100 | 0 | -1 | nt | nt
SMILES | Rv3671c protease | Mtb FBA inh | GDH-TPI counter-1 | Mtb betalactam | FadD28 FP inh | UGM FP inh | Mtb FBA inh conf | GDH-TPI counter-2
O=C(NCC1CCCO1)c1cccc(S(=O)(=O)Nc2ccccc2Cl)c1 (stereo unspecified) | nt | -2 | 13 | nt | -3 | nt | nt | nt
Cc1oc2c(c(C)cc3oc(=O)c(CC(=O)NCCCO)c(C)c32)c1C | 5 | 20 | 8 | -1 | -2 | -3 | nt | nt
N#Cc1cccn1-c1nccc(-c2cccs2)n1 | -14 | -5 | 4 | 13 | -4 | 0 | nt | nt
N#Cc1c(NCCCO)nc(-c2ccco2)c2c1CCCC2 | -1 | 27* | 6 | 8 | -2 | 1 | 52* | 44*
CCc1ccc2oc(-c3cccc(N)c3)nc2c1 | 1 | 63* | 4 | 98 | -4 | 1 | 127* | 104*
Cc1nc2nc(CCNS(=O)(=O)c3ccc(Cl)cc3)cn2nc1C | 1 | 72* | 4 | -4 | 0 | -1 | 62* | 63*
Cc1ccc(C(=O)N/C(=C\c2ccc(F)cc2)C(=O)NCc2ccncc2)cc1 | 7 | 3 | 1 | 0 | -2 | nt | nt | nt
COc1cc(/C=N/Nc2ccccn2)ccc1O | -2 | 1 | 25 | -7 | -1 | -3 | nt | nt
O=C(NCCc1ccccc1)c1cnc2ccccn2c1=O | -5 | 105* | 30 | 1 | -3 | -2 | 113* | 88*
O=C(Nc1ccc(F)cc1)c1nc2c(nnn2Cc2cccc3ccccc23)c(=O)[nH]1 | -14 | -2 | 4 | 8 | -2 | -2 | nt | nt
COC(=O)/C(=C/Nc1cccc2ccccc12)[N+](=O)[O-] | 7 | 74* | -2 | 2 | -1 | -4 | 98* | 80*
Nn1c(=O)[nH]c2c([nH]c3ccccc32)c1=O | 1 | 27* | -12 | -4 | -5 | -1 | 107* | 86*
CC1CCN(S(=O)(=O)c2ccc(NC(=O)C3CCCCC3C(=O)O)cc2)CC1 (stereo unspecified) | nt | 0 | 11 | nt | -1 | nt | nt | nt
Cn1c(-c2ccc(C=O)s2)nc2ccccc21 | 3 | 19 | 21 | 25 | -1 | -1 | nt | nt
Cn1c(-c2ccc(Cl)nc2)nc2ccccc21 | 14 | 37* | -1 | 2 | 0 | 5 | 113* | 83*
CCCC(O)(c1ccc(Cl)cc1)C(CN1CCOCC1)c1ccc(Cl)cc1 (stereo unspecified) | 4 | 30* | 3 | ? | -1 | 0 | 97* | 70*
CCOc1ccc(N2C(=O)NC(=O)/C(=C\c3cc(OC)c(OC)cc3[N+](=O)[O-])C2=O)cc1 | -7 | 23 | 12 | 2 | -1 | -3 | nt | nt
Cc1cc(OCC(=O)NCc2ccncc2)c2c(C)cc(=O)oc2c1 | -5 | 79* | 17 | -3 | -1 | 3 | 40* | 39*
Cc1cc(=O)oc2cc(OCCCN3C(=O)c4ccccc4C3=O)ccc12 | -14 | 1 | 13 | 1 | -4 | 3 | nt | nt
COc1ccc2nc(-c3ccccc3)cc(C(=O)OCC(=O)N3CCCCC3)c2c1 | -42 | 87* | 1 | 60 | 0 | 2 | + | +
